The source of these data is PubChem BioAssay (NCATS).

Records with an inconclusive call do not appear. Active and inactive are the calls of the source. Calls follow the shape of the dose curve; as a rule, active = well fitted curve in the direction sought with a large enough effect; inconclusive = small, poorly fitted or top-dose-only effect, or another doubt; inactive = no such curve, though single readings can be large; an effect the other way counts as inactive or inconclusive.

The nature of test [1]: qHTS of pediatric cancer cell lines to identify multiple opportunities for drug repurposing: Primary screen for SJ-GBM2 cells (AID 1347091). The gist of the method:
(§1)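 Viability measured as metabolically active cells via CellTiter-Glo luminescence following 48 hours of compound exposure, 11-point dilutions in confirmatory testing. 500-1,000 cells/well plated 5 hours before dosing; controls were DMSO and 2.3 µM bortezomib.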
In general terms: Quantitative high-throughput screening tests each substance at several concentrations.

Test [2] in a line: qHTS of pediatric cancer cell lines to identify multiple opportunities for drug repurposing: Primary screen for A673 cells (AID 1347092). Also: nearly all actives have a fitted effect of over 45% in size. Also: potency is read from the fitted curve at half-maximal effect. The gist of the method:
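Cells are plated, rested 5 h, dosed by pintool, incubated 48 h, then lysed with CellTiter-Glo and read by luminescence. DMSO is the neutral control; bortezomib at 2.3 uM final is the positive control.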

A short description of test [3]: qHTS of pediatric cancer cell lines to identify multiple opportunities for drug repurposing: Primary screen for Saos-2 cells (AID 1347097). Also: nearly all actives have a fitted effect of over 40% in size. Also: potency is read from the fitted curve at half-maximal effect. In a few lines: (§2)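 Cells plated at 500-1,000/well in growth medium, compounds added after 5 h. MIPE tested at 11 points (from 0.78 nM), NPC at 8 points (from 0.59 nM). CellTiter-Glo luminescence after 48 h; concentration-response curves from primary screen.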

Test [4] in a line: qHTS of pediatric cancer cell lines to identify multiple opportunities for drug repurposing: Primary screen for NB1643 cells (AID 1347099). Also: nearly all actives have a fitted effect of over 50% in size. Also: potency is read from the fitted curve at half-maximal effect. In a few lines: as §2
A short description of test [5]: qHTS of pediatric cancer cell lines to identify multiple opportunities for drug repurposing: Primary screen for DAOY cells (AID 1347090). Also: series mostly up to about 46 µM; nearly all actives have a fitted effect of over 55% in size. In a few lines:
as §1

Test [6] in a line: qHTS of pediatric cancer cell lines to identify multiple opportunities for drug repurposing: Primary screen for SK-N-MC cells (AID 1347093). Also: series mostly up to about 46 µM. The text has this: Drug repurposing or repositioning has been offered as a strategy for drug development in oncology programs. This approach has special potential for childhood cancers and other rare or orphan diseases, where the expected return on new drug development has been a disincentive to pharmaceuticals.
In this project we exploit the poly-pharmacology of drugs to discover new indications via phenotypic screening of a panel of 19 well-characterized cell lines derived from solid tumors seen in children and adolescents. The goal is to identify approved drugs with previously unrecognized anticancer properties that has the potential to reveal new mechanisms and biological processes involved in carcinogenesis or drug resistance. We employed a titration-based paradigm (quantitative high-throughput screening or qHTS), where all compounds were tested at multiple concentrations for their effect on cell viability. […] We screened the NIH Chemical Genomics Center (NCGC) Pharmaceutical Collection (NPC) and Mechanism Interrogation Plate (MIPE) small molecule collections of approved and investigational compounds against these cell lines; and measured metabolically active cells after 48 hours of compound treatment as a proxy for cell viability. […]
[1] Shen, M et al. Quantitative high-throughput phenotypic screening of pediatric cancer cell lines identifies multiple opportunities for drug repurposing. […]

A short description of test [7]: qHTS of pediatric cancer cell lines to identify multiple opportunities for drug repurposing: Primary screen for BT-37 cells (AID 1347094). Also: series mostly up to about 57 µM. From the text:
Drug repurposing or repositioning has been offered as a strategy for drug development in oncology programs. This approach has special potential for childhood cancers and other rare or orphan diseases, where the expected return on new drug development has been a disincentive to pharmaceuticals. […] In this project we exploit the poly-pharmacology of drugs to discover new indications via phenotypic screening of a panel of 19 well-characterized cell lines derived from solid tumors seen in children and adolescents. The goal is to identify approved drugs with previously unrecognized anticancer properties that has the potential to reveal new mechanisms and biological processes involved in carcinogenesis or drug resistance. We employed a titration-based paradigm (quantitative high-throughput screening or qHTS), where all compounds were tested at multiple concentrations for their effect on cell viability. Concentration-response curves (CRCs) were derived directly from the primary screen, and both potency and efficacy values were used to identify compounds with robust bioactivity profiles. We screened the NIH Chemical Genomics Center (NCGC) Pharmaceutical Collection (NPC) and Mechanism Interrogation Plate (MIPE) small molecule collections of approved and investigational compounds against these cell lines; and measured metabolically active cells after 48 hours of compound treatment as a proxy for cell viability. […] Assay Submitter: Nathalia J. Martinez, National Center for Advancing Translational Sciences, National Institutes of Health, Rockville, MD, USA; email: natalia.martinez@nih.gov Shen, M et al. Quantitative high-throughput phenotypic screening of pediatric cancer cell lines identifies multiple opportunities for drug repurposing. Oncotarget 2017 Dec 19;9(4):4758-4772. PMID 29435139.
The cells were obtained from University of North Carolina (UNC), Pediatric Preclinical Testing Program (PPT), and Coriell Institute (CI). qHTS cell viability assay: Cells were assayed in growth media at a density of 500-1,000 cells/well. Five microliters of cells were dispensed into 1,536-well, white, solid-bottom, TC-treated plates (Greiner Bio One) using a multidrop dispenser and incubated at 37 degrees C, 5% CO2, under a humidified atmosphere for 5 hours. Twenty-three nanoliters of compounds and controls (neutral control DMSO or positive control bortezomib at final concentration of 2.3 µM) were subsequently transferred by Kalypsys pintool. […] After a 15 min incubation at room temperature, samples were analyzed for luminescence intensity using a ViewLux High-throughput CCD imager equipped with clear filters.

Test [8] can be described thus: qHTS of pediatric cancer cell lines to identify multiple opportunities for drug repurposing: Primary screen for NB-EBc1 cells (AID 1347095). The gist of the method:
as §2

Test [9] in a line: qHTS of pediatric cancer cell lines to identify multiple opportunities for drug repurposing: Primary screen for U-2 OS cells (AID 1347096). Also: nearly all actives have a fitted effect of over 50% in size. The gist of the method:
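Viability after 48 h compound treatment at 37C, 500-1,000 cells/well, read as ATP luminescence with CellTiter-Glo. Primary screens used 11-point (MIPE, 0.78 nM-46 µM) or 8-point (NPC, 0.59 nM-46 µM) final concentrations; follow-up screens used 11-point dilutions.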

Test [10] is described as follows: qHTS of pediatric cancer cell lines to identify multiple opportunities for drug repurposing: Primary screen for SK-N-SH cells (AID 1347098). Also: nearly all actives have a fitted effect of over 65% in size. Also: potency is read from the fitted curve at half-maximal effect. The gist of the method:
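Cells (500-1,000/well) rested 5 h, then received compounds for 48 h; metabolically active cells were measured by CellTiter-Glo luminescence. Final concentrations spanned up to 46 µM (MIPE, 11-point) or 0.59 nM-46 µM (NPC, 8-point) in primary screens, 11-point in follow-ups.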

As for `Nc1ccccc1N`, the molecule was classed as inactive in [1]. Further, the Potency was 15.4 µM (active) in test [2], 30.6 µM (active) in test [3] and 30.6 µM (active) in [4].

In the case of `CCC(C(=O)O)c1ccc(N2Cc3ccccc3C2=O)cc1` (centres undefined), the outcome in test [5], in test [1], in test [6], in [7], in [8] and in test [9] was inactive. The Potency entry in test [2], in test [3], in test [10] and in [4] was “inactive” throughout.

Take `O=C(O)c1c(O)c(-c2ccccc2)nc2ccccc12`: the call in test [5], in test [1], in test [7] and in [9] was inactive. In addition, the Potency result in [2], in test [3], in test [10] and in [4] was “inactive” each time.

Regarding `O=C(O)c1ccccc1NCCc1ccccc1`, the call in [5], in [1], in test [7], in test [8] and in test [9] was inactive. Further, the Potency result in test [2], in [3], in test [10] and in test [4] was “inactive” each time.

`Cc1ccc(N)cc1O`: the molecule was called inactive in test [1]. For the same molecule, the results for the Potency in test [2] and in test [10] were 30.6 µM (active) and 31.4 µM (active), respectively.

In the case of `CCOCCOC(=O)/C=C/c1ccc(OC)cc1`, the outcome in [5], in test [1], in [6], in [7], in test [8] and in [9] was inactive. In addition, the Potency entry in test [2], in [3], in [10] and in [4] was “inactive” in each case.
